Experimental data from paper PMC4336329 (PLoS ONE, 2015).
Hit rate of the full screen: of about 310,000 compounds, about 2,200 (0.71%) showed an effect of 50% or more. Effects have a minus sign here. For the sample, strong results were picked, then their nearest neighbours and some compounds at random.

What follows are compounds tested against human ether-à-go-go-related gene (hERG) potassium channel (human, UniProt Q12809) (assay: primary screen, population patch clamp on CHO cells stably expressing hERG; higher = less effect of the substance).
Chain of human ether-à-go-go-related gene (hERG) potassium channel (Q12809 whole entry, looked up): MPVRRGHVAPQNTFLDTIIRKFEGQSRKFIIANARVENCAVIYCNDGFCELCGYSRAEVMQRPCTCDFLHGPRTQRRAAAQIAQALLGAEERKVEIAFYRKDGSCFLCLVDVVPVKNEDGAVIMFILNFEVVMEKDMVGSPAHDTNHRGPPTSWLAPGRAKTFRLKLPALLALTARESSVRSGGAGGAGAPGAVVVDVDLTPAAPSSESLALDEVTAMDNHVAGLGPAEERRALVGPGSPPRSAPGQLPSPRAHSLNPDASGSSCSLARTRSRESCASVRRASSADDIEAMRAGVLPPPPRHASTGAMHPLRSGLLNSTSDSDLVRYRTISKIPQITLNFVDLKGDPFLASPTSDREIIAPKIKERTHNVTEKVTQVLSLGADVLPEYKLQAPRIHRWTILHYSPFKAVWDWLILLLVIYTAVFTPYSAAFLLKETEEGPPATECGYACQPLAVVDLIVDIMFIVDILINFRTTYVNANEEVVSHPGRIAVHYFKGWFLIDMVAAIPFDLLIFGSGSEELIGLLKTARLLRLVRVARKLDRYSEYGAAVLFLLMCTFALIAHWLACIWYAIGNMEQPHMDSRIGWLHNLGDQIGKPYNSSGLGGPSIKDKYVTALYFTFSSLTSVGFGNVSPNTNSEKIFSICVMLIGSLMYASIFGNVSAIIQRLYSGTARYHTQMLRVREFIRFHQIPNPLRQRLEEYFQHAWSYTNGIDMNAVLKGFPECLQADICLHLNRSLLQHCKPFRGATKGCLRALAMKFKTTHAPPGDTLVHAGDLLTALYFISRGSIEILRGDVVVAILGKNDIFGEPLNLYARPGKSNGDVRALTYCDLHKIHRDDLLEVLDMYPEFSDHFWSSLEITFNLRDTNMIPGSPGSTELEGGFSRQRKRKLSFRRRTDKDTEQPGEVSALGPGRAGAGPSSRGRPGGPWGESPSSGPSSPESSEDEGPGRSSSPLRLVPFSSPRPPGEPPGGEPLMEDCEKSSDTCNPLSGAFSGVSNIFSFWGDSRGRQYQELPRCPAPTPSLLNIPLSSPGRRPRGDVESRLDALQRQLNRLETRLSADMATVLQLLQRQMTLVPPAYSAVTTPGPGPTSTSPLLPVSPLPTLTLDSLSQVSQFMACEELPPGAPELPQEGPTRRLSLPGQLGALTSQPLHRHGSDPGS

Row | SMILES | hERG current change (%, negative = inhibition) at 1uM [%]
1 | Cc1ccc(S(=O)(=O)N2CCOCC2)cc1NC(=O)COC(=O)CNC(=O)c1ccc(C(C)(C)C)cc1 | 20.2
2 | O=C(CCCSc1nc2ccccc2[nH]1)N1CCN(c2ccccc2)CC1 | -32.8
3 | Nc1c(C(=O)c2ccccc2)sc2snc(SCC(=O)c3ccccc3)c12 | 14.8
4 | CC(C)N(CCNC(=O)c1ccc(CS(=O)(=O)c2c(Cl)cccc2Cl)o1)Cc1ccccc1 | -3.94
5 | Cc1ccc(CN2CCN(Cc3ccc(-n4cccn4)cc3)CC2CCO)cc1 (stereo not drawn) | -65.5
6 | Cc1cc(=O)[nH]c(SCC(=O)c2ccc(C)c(C)c2)n1 | 18.1
7 | CCN1C(=C(C#N)C#N)C=Cc2cc(C)ccc21 | 14.9
8 | COc1cccc(-c2ocnc2C(=O)Nc2ccc(N3CCOCC3)cc2N2CCOCC2)c1 | 15.6
9 | Cc1ccc(Cn2c(=N)n(CC(O)COc3ccccc3)c3ccccc32)cc1.Cl (stereo not drawn) | -36.1
10 | COc1ccccc1CC(=O)N1CCN(c2ccc([N+](=O)[O-])cc2)CC1 | -8.15
11 | CCOC(=O)Nc1ccc2c(c1)Nc1ccccc1S2 | 9.07
12 | CCOc1ccc2nc(NCCO)[nH]c2c1 | 10.9
13 | Cl.NS(=O)(=O)c1ccc(CCNCc2cc(Cl)ccc2OCc2ccccc2)cc1 | -59.3
14 | COc1ccccc1CC(=O)NCCCc1ccccc1 | 11.2
15 | COc1nc2ccccc2c(=O)n1-c1ccc(C)cc1 | 7.4
16 | COc1ccc(OCCN2CCN(C(=O)c3ccc(OC)c(OC)c3)CC2)cc1 | -35.6
17 | O=C(Nc1ccccc1N1CCN(C(=O)c2ccc(Cl)cc2)CC1)c1cccc(F)c1 | -81.2
18 | CCOC(=O)C1CCN(Cc2ccc(-c3ccccc3)cc2)CC1 | 8.54
19 | Cc1[nH]n(-c2ccc([N+](=O)[O-])cc2)c(=O)c1C=NCCN1CCN(C(=O)c2ccccc2F)CC1 | -34.2
20 | CN(C)S(=O)(=O)c1ccc(C(=O)NCC(C)(C)CN=C2NS(=O)(=O)c3ccccc32)cc1 | 1.35
21 | COc1ccc(C2=Nn3c([n+](C)c4ccccc43)SC2)cc1.[Br-] | -13.2
22 | Cc1cccc([C@@H]2[C@@H]3C(=O)N(Cc4ccccc4)C(=O)[C@@H]3[C@]3(Cc4ccccc4)C(=O)N(c4cccc(F)c4)C(=O)N23)c1 | 9.13
23 | CC(C)(C)NC(=O)C1Cc2ccccc2CN1S(=O)(=O)c1ccc(F)cc1 (stereo not drawn) | 3.91

Row | SMILES | hERG current change (%, negative = inhibition) at 1uM [%]
24 | CCCNc1nc(C)cc(-c2cc(C(=O)Nc3ccccc3)on2)n1 | 6.25
25 | Cc1cccc(NS(=O)(=O)c2cccs2)c1 | 10.7
26 | COc1cccc(NC(=O)NCCN2CCCCC2)c1 | 4.59
27 | COc1ccc(-n2cc(CNC3CCOCC3)c(-c3cccc(F)c3)n2)cc1 | -1.28
28 | COc1cccc(NC(=O)Cn2nc(Cc3cccnc3)c3ccccc3c2=O)c1 | -8.3
29 | CC(=O)N1CCN(CC(=O)Nc2cc([N+](=O)[O-])ccc2Cl)CC1 | 1.54
30 | COC(=O)c1cc(S(=O)(=O)NCC2CCN(Cc3ccc(Cl)cc3)CC2)c[nH]1 | -59.6
31 | Brc1ccc2c(c1)OCCOCCOCCOCCOCCOCCO2 | -60
32 | CCOc1ccc(NC(=O)N(CCC(C)C)C2CCN(C(C)=O)CC2)cc1 | 7.21
33 | COc1cc2c(c(OC)c1OC)-c1c(cc(OC)c(OC)c1OC)C[C@](C)(O)[C@@H](C)C2 | -58.4
34 | CN(CCc1ccccn1)Cc1ccc(Cl)cc1 | -24.6
35 | O=C1CCN(CCc2ccccc2)CCN1[C@H](CO)c1ccccc1 | -7.26
36 | Cc1ccc(OCC(=O)N2CCN(Cc3ccc([N+](=O)[O-])cc3)CC2)cc1.O=C(O)C(=O)O | -85
37 | O=C(CN1CCN(Cc2ccccc2)CC1)Nc1nc2ccccc2s1 | -24.1
38 | Cc1ccc(CN2CCN(Cc3cccc4nccnc34)CC2CCO)cc1 (stereo not drawn) | -53.3
39 | CCCSc1nnc2n(N)c(=O)c3ccccc3n12 | 11.3
40 | CCOc1ccc(CN2CCN(Cc3[nH]c4ccc(OC)cc4c3C)CC2CCO)cc1 (stereo not drawn) | -76.9
41 | O=C(Cn1cc2c(n1)CCCCC2)N1CCCCC1 | 9.12
42 | COC(=O)/C=c1/s/c(=C(/C#N)C(=O)N2CCCCC2)n(-c2ccccc2)c1=O | 9.76
43 | O=C(CCCCCBr)N1CCC(CC2CC(c3ccc(Cl)cc3)=NO2)(C(=O)NCC2CCCCC2)CC1 (stereo not drawn) | -37.5
44 | CCOC(=O)Cc1csc(NC(=O)/C=C\c2ccccc2Cl)n1 | 7.16
45 | c1ccc(NC2=NCCCCS2)cc1 | -9.85
